{
  "source": "PubChem BioAssay AID504332",
  "about": "(National Center for Advancing Translational Sciences (NCATS), 2011)",
  "note": "Among all 350,000 compounds or so, about 31,000 (8.9%) were called active. Roughly 15% stayed inconclusive and do not appear here. The sample holds actives, similar compounds and a random draw of the others, so the mix is not that of the screen. A number with no mark means an inactive call. Calls follow the shape of the dose curve; as a rule, active = well fitted inhibition curve with a large enough effect; inconclusive = small, poorly fitted or top-dose-only effect; inactive = no such curve, though single readings can be large or run the other way. % is scaled to controls: 0 for no effect and ±100 for the full control effect; potency is read from the fitted curve at half-maximal effect.",
  "data": [
    {"molecular_target": "Histone-lysine N-methyltransferase EHMT2 (Homo sapiens) (UniProt Q96KQ7)", "sequence (Q96KQ7 913-1193 limits assumed)": "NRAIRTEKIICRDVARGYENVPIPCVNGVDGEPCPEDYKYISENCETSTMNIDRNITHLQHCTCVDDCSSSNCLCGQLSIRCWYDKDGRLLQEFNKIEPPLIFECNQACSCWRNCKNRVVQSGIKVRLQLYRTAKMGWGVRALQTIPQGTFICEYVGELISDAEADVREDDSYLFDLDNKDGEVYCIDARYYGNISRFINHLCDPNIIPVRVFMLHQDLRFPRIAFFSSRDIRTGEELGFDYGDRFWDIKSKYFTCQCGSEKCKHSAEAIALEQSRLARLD", "experiment": "qHTS Assay for Inhibitors of Histone Lysine Methyltransferase G9a; also: nearly all actives have a fitted effect of over 75% in size", "details": "G9a H3K9 monomethylation, AlphaScreen, 2 h; series mostly up to 59 µM; activity, negative = inhibition: at the top concentration", "source_text": "Methylated lysines, on the N-terminal tails of histone proteins serve as epigenetic markers to recruit factors that can then modify local chromatin structure to lead to functional consequences. G9a and other members of the SUV39 family of the SET domain-containing superfamily of histone lysine methyltransferases (HMT) have been identified to specifically methylate Lys9 of histone H3 (H3K9). G9a catalyzes the mono- and di-methylation of H3K9 in mammalian euchromatic regions, where the resulting H3K9me2 is indicative of transcriptional repression. […] The inhibition of G9a will result in transcriptional activation and work synergistically with DNA methyltransferase and histone deacetylase inhibitors, to kill cancer cells. This qHTS assay for identification of G9a inhibitors is a chemiluminescence based AlphaScreen (PerkinElmer). Methylation of biotinylated-histone peptide is measured through specific antibody-based detection, in conjunction with streptavidin-coated donor and anti-IgG antibody-coated acceptor beads. The method is particularly well suited for detection of inhibitors acting by the desired histone peptide competitive mechanism and is applicable to testing other HMTs. Although AlphaScreen has significant advantages with its utility in a variety of epigenetic target assays, the primary screening data provided in this deposition should be used with caution due to the prevalence of screening artifacts. An AlphaScreen counterscreen is highly recommended to be run against any putative actives to eliminate non specific artifacts. Alternatively, one can use other AlphaScreen assays in PubChem to filter out promiscuous hits. Quinn et al. A chemiluminescence-based method for identification of histone lysine methyltransferase inhibitors. Mol Biosyst 6(5): 782-8. 2010. PMID: 20567762 [2] Baell,Holloway. New substructure filters for removal of pan assay interference compounds (PAINS) from screening libraries and for their exclusion in bioassays. J Med Chem. 53(7):2719-40. 2010. PMID: 20131845 NIH Molecular Libraries Probe Production Network [MLPCN] NIH Chemical Genomics Center [NCGC] Structural Genomics Consortium (SGC) NIH Grant: 5U54 MH084681-02\nTo each well of a 1,536w plate, 2ul of HMT enzyme (final 20nM) were added, using a nanoliter dispenser. The G9a- and GLP-inhibitor BIX-01294 (CID: 25150857) are used as an intraplate control, with a 16-point titration in duplicate. A Kalypsys pin-tool transferred 23nl of library compound solution in DMSO to each well. Following a 15 min incubation of enzyme with compounds at room temperature, 1ul mixture of b-H3K9 peptide substrate (final 500nM) and SAM cofactor (final 20uM) were added. Reactions were allowed to proceed at room temperature for 2 hours. Methylated b-H3K9 peptide product was detected with 0.5 ug/mL rabbit polyclonal anti-monomethyl histone H3K9 antibody (Abcam Inc., Cambridge, MA) and 20 ug/mL each streptavidin-coated donor and anti-rabbit IgG acceptor AlphaScreen beads. Antibody and beads were added in a 1ul dispense, for a final volume of 4ul, and plates were incubated, protected from the light, for 10 min at room temperature. Microplates were then read on an EnVision multilabel plate reader using the 1,536 plate HTS AlphaScreen aperture (excitation time 80 ms, measurement time 240 ms).", "values": [
      {"smiles": "O=C(NCCC1CCCCN1S(=O)(=O)c1cccs1)C(=O)Nc1ccc(F)cc1F", "note": "(configuration not stated)", "activity, negative = inhibition": "-3.33% [at 0.501 µM]"},
      {"smiles": "CC(=O)c1ccc(NC(=O)CSc2nnc(NC(=O)Nc3ccccc3)s2)cc1", "activity, negative = inhibition": "-21.1%"},
      {"smiles": "CCN(CC(=O)Nc1ccccc1OC)C(=O)CC1CC2CCC1C2", "note": "(configuration not stated)", "activity, negative = inhibition": "-48.1%"},
      {"smiles": "Cc1cc(C(=O)COc2ccccc2Cl)c(C)n1C1CC1", "activity, negative = inhibition": "15.7% [at 0.501 µM]"},
      {"smiles": "Cc1ccc2nc3c(cc(C(=O)NC4CCCCC4)c(=N)n3C(C)C)c(=O)n2c1", "activity, negative = inhibition": "3.7%"},
      {"smiles": "Cc1cc(C(=O)OCC(=O)N2c3ccccc3NC(=O)C2(C)C)c(C)n1-c1ccccc1", "activity, negative = inhibition": "-19.9%"},
      {"smiles": "Cc1ccc2nc(SCC(=O)N3CCN(c4ccccc4)CC3)nc(=O)n2c1", "activity, negative = inhibition": "-0.43% [at 0.501 µM]"},
      {"smiles": "CN1CCN(c2nc3c(c(=O)[nH]c(=O)n3C)n2Cc2cccc3ccccc23)CC1", "Potency": "25.1 µM (active)"},
      {"smiles": "COc1ccc(-c2onc(C)c2C)cc1S(=O)(=O)NCCc1ccccc1", "activity, negative = inhibition": "4.98%"},
      {"smiles": "Cc1cc(C)n2nc(C(=O)OCC(=O)N(CCC#N)c3ccc(F)cc3)nc2n1", "activity, negative = inhibition": "12.1% [at 0.501 µM]"},
      {"smiles": "CC(=O)c1cc2c(cc1NC(=O)Cn1nc(-c3ccc(F)cc3)ccc1=O)OCO2", "activity, negative = inhibition": "-6.97%"},
      {"smiles": "COc1ccc(CN2CCC(n3nccc3NC(=O)CCCc3ccccc3)CC2)cc1C", "activity, negative = inhibition": "24.6% [at 102 µM]"},
      {"smiles": "C/C(=N\\NC(=O)c1nc(C)cc(C)n1)c1ccccc1", "activity, negative = inhibition": "5.99%"},
      {"smiles": "COc1ccc(C(=O)NCc2nnc(SCCOc3ccccc3)n2C)cc1", "activity, negative = inhibition": "13.9% [at 12.7 µM]"},
      {"smiles": "Cc1oc2ccc(O)c(CN3CCOCC3)c2c1C(=O)Nc1cccc(Cl)c1C", "activity, negative = inhibition": "0.579%"},
      {"smiles": "CC(C)Oc1ccc(Cc2n[nH]c(=S)n2Cc2ccccc2)cc1Cl", "Potency": "8.91 µM (active)"},
      {"smiles": "COc1ccc(CCNS(=O)(=O)c2cc(-c3cc(C)no3)ccc2C)cc1OC", "activity, negative = inhibition": "4.88%"},
      {"smiles": "CCOC(=O)c1c(C)oc2nc(C)nc(N3CCN(c4ccc(OC)cc4)CC3)c12", "Potency": "12.6 µM (active)"},
      {"smiles": "COc1ccccc1Nc1cc(C(=O)NCCCN(C)C2CCCCC2)c2ccccc2n1", "activity, negative = inhibition": "10.4%"},
      {"smiles": "CCCCNC(=O)Cn1nc(C)c(S(=O)(=O)N2CCOCC2)c1C", "activity, negative = inhibition": "8.75% [at 12.7 µM]"},
      {"smiles": "COc1ccc(N(C)S(=O)(=O)c2ccc3c(c2)CC(C)N3C(=O)C2CC2)c(OC)c1", "note": "(configuration not stated)", "activity, negative = inhibition": "-21.9%"},
      {"smiles": "COc1ccc(OCCCn2c(C3CC(=O)N(c4ccc(F)cc4)C3)nc3ccccc32)cc1", "note": "(configuration not stated)", "activity, negative = inhibition": "-22.6%"},
      {"smiles": "O=C(CNCc1ccco1)Nc1cc(S(=O)(=O)N2CCOCC2)ccc1N1CCCC1", "Potency": "50.1 µM (active)"},
      {"smiles": "Cc1ccc(Cn2cc(CCC(=O)NCc3ccc(OC(C)C)cc3)c3ccccc32)cc1", "activity, negative = inhibition": "-0.207%"},
      {"smiles": "CN1CCN(CCCCOc2cccc3ccccc23)CC1", "activity, negative = inhibition": "26.3% [at 2.33 µM]"},
      {"smiles": "Cc1cccc(Cn2c(SCCO)nc3c2c(=O)n(C)c(=O)n3C)c1", "activity, negative = inhibition": "-2.49% [at 102 µM]"},
      {"smiles": "CCCCc1ccc(NS(=O)(=O)c2cccc(C(=O)N3CCCN(C)CC3)c2)cc1", "activity, negative = inhibition": "18.4%"},
      {"smiles": "Oc1ccc(-c2[nH]ncc2-c2nc3ccccc3s2)c(O)c1", "activity, negative = inhibition": "-10.1% [at 102 µM]"},
      {"smiles": "Cc1nc(-c2ccc([N+](=O)[O-])cc2)c(-c2ccccc2)o1", "Potency": "15.8 µM (active)"},
      {"smiles": "Cc1ccsc1/C=N/n1c(=S)[nH]nc(C)c1=O", "activity, negative = inhibition": "5.6%"},
      {"smiles": "Cc1cccc(Cc2c(C)nc3nc(SCc4ccccc4Cl)nn3c2C)c1", "activity, negative = inhibition": "-6.6%"},
      {"smiles": "COc1ccc(Nc2ncc3c(n2)CCN(C(=O)OC(C)(C)C)C3)cc1", "activity, negative = inhibition": "-31.3%"},
      {"smiles": "CC(=O)Nc1cccc(C(=O)OCC(=O)Nc2nnc(-c3ccccc3)o2)c1", "activity, negative = inhibition": "-0.909% [at 102 µM]"},
      {"smiles": "COc1ccc2c3c(c(=O)oc2c1)C1O[C@](CCCCN2C(=O)c4ccccc4C2=O)(Cc2c1ccc1ccccc21)O3", "activity, negative = inhibition": "-1.18% [at 2.33 µM]"},
      {"smiles": "CCCCc1ccc(NC(=O)CN2C(=O)NC(Cc3ccccc3)C2=O)cc1", "note": "(configuration not stated)", "activity, negative = inhibition": "4% [at 102 µM]"},
      {"smiles": "CC(C)CC(=O)N1CCN(Cc2cccc(Cl)c2)CC1", "Potency": "22.4 µM (active)"},
      {"smiles": "O=C(O)c1ccc(Cn2c(SCc3ccc(F)cc3)nc3ccncc32)cc1", "activity, negative = inhibition": "-49.2%"},
      {"smiles": "O=C(NC(Cc1c[nH]c2ccccc12)C(=O)O)/C(=C/c1ccco1)NC(=O)c1ccccc1", "note": "(configuration not stated)", "Potency": "28.2 µM (active)"},
      {"smiles": "COc1ccc(OC)c(CN2CCN(C(=O)CNC(=O)c3cc(C)cc(C)c3)CC2)c1", "activity, negative = inhibition": "31.1%"},
      {"smiles": "COc1cc(C(=O)Nc2ccc(OCc3cc(=O)n4ccc(C)cc4n3)cc2)cc(OC)c1OC", "activity, negative = inhibition": "0.891%"},
      {"smiles": "Cc1nc2ccc(NC(=S)N3CCC(C)CC3)cc2nc1C", "Potency": "44.7 µM (active)"},
      {"smiles": "O=C(Cc1ccc(Cl)cc1)NCC(c1cccs1)S(=O)(=O)c1ccc(Cl)cc1", "note": "(configuration not stated)", "activity, negative = inhibition": "27.5%"},
      {"smiles": "COc1ccc(N(C)C(=O)C2CCN(S(=O)(=O)c3cc(Br)cc4c3N(C(C)=O)CC4)CC2)cc1", "activity, negative = inhibition": "8.09%"},
      {"smiles": "CC(C)C[C@H](NC(=O)C1CC(=O)N(c2ccc3c(c2)OCCO3)C1)C(=O)NC1CCCC1", "note": "(some centres not stated)", "activity, negative = inhibition": "19% [at 102 µM]"},
      {"smiles": "CCCCOC(=O)CSc1ncnc2sc3c(c12)CCC(C)C3", "note": "(configuration not stated)", "activity, negative = inhibition": "76.4%"},
      {"smiles": "COc1cccc(OCCn2c(-c3ccc(Br)cc3)nc3ccccc3c2=O)c1", "activity, negative = inhibition": "-40.8%"},
      {"smiles": "COc1ccc(OC)c(NC(=O)CCN2CCC(C)CC2)c1", "activity, negative = inhibition": "-7.48%"}
    ]}
  ]
}
